Potency and affinity values are given separately. The source made the active and inactive calls.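 Rule for the calls: active = a compound that raises KCNQ2 potassium channel current at -35 mV at one or more tested doses; inactive = no rise at any dose.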
The compounds below were run against Potassium voltage-gated channel subfamily KQT member 2 (Rattus norvegicus) (UniProt O88943) (assay: KCNQ2 channel potentiators, dose response, mechanism study for KCNQ2 potentiator project, cell-based, automated electrophysiology (AID 2603)). Conditions: KCNQ2-CHO cells, automated patch clamp current potentiation; at 30 µM (top of the series).
Potassium voltage-gated channel subfamily KQT member 2 (Rattus norvegicus), sequence (O88943 whole entry, looked up): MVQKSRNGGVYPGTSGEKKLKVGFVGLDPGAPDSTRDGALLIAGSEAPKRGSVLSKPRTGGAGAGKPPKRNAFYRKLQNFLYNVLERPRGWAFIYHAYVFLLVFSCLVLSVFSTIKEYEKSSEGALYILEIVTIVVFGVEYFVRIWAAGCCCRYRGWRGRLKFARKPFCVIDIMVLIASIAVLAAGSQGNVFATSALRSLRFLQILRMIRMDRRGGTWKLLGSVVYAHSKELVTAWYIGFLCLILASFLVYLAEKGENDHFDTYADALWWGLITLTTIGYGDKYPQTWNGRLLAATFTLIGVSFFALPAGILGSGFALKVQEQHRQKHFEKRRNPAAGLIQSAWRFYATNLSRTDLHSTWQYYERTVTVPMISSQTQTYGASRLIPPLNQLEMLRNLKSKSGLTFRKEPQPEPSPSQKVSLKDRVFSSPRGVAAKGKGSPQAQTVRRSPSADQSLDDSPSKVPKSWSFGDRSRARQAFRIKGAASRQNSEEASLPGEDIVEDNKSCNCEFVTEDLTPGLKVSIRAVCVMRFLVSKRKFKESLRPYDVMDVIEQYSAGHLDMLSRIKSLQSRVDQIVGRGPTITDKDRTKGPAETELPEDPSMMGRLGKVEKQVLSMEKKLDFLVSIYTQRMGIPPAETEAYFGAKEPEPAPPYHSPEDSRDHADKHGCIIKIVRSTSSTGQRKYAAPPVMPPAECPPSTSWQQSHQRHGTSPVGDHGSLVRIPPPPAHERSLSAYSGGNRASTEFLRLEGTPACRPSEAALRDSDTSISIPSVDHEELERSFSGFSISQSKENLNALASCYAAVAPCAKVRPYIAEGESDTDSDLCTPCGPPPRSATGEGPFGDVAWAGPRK

Compound | potentiation
CC(C)c1ccc2nc(NC(=O)C3CC3)sc2c1 | 19.3 (inactive)
O=c1c(O)c(-c2cccs2)oc2ccc(Cl)cc12 | -3.59 (inactive)
S=C(NCCc1cccc(Cl)c1)NCc1ccccc1 | 41.2 (inactive)
Cc1ccc(C(=O)NC2(O)C(=O)c3ccccc3C2=O)cc1C | 41.3 (inactive)
CC1(C)CCc2cc(-c3ccn(S(=O)(=O)c4ccccc4Cl)n3)ccc2O1 | 48.6 (inactive)
COc1cc(C)c(C(=O)Oc2cc(C)c(C(=O)O)c(O)c2)c(O)c1 | 72.4
CCC(O)(CC)C(=O)N(Nc1ccc(C)cc1)c1ccc(C)cc1 | 62.7
O=C(Cc1ccccc1)Nc1cccc(N2CCCC2)c1 | -3.46 (inactive)
Cc1ccc(C(C2=C(O)CC(C)(C)CC2=O)C2C(=O)CC(C)(C)CC2=O)o1 (configuration not stated) | 35.1 (inactive)
Cc1nn(-c2cccc(C(F)(F)F)c2)c(Cl)c1/C=N/Nc1cccc(C(=O)O)c1 | 20.9 (inactive)
CCCCCC/C(C)=C1/SC(=S)NC1=O | 16.9 (inactive)
COc1ccc(C(=O)CCS(=O)(=O)c2ccc(F)cc2)cc1OC | 40.2 (inactive)
CC1=C(C)/C(=N\OS(=O)(=O)c2ccccc2)C=CC1=O | 41.9 (inactive)
O=C(O)c1cc(NN=C2c3ccccc3-c3ccccc32)ccc1Cl | 81.9
Nc1cc(N2CCCCC2)c(Cl)cc1[N+](=O)[O-] | 26.9 (inactive)
CC1=C(C(=O)OCC2CCCCC2)C(c2cccc(O)c2)NC(=O)N1 (configuration not stated) | 57
Oc1c(Br)cc(Br)cc1C=Nc1ccc2[nH]ncc2c1 | -1.83 (inactive)
